From the supplement of paper PMC12669032
Values without a mark were called inactive.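 How the source made its calls: active = AUC reduced over 20% with Padj below 0.05 in at least 2 of 3 replicates; inactive = otherwise.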

Tests used:
Roseburia intestinalis = test: growth AUC relative to DMSO control (median of replicates) (fraction); higher = more growth (less inhibition), active = hit call of the paper; conditions: 20 µM; 24 h
In short: (§1)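 Each value is the median of three biological replicates, grown on separate days, of a gut bacterial monoculture incubated anaerobically at 37 °C in mGAM with 20 µM compound (1% DMSO). Cultures started at OD600 0.05 and were read at OD600 hourly for 24 h, with the minimum OD set to 0. Area under the growth curve was normalised to the plate median of solvent-only wells, or to row and column medians on the industrial chemical plate.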

Streptococcus salivarius = test: as above; conditions: 20 µM; 24 h
In short: as §1

Structure (SMILES)	growth AUC (Roseburia intestinalis)	growth AUC (Streptococcus salivarius)
COC(=O)Nc1nc2ccccc2[nH]1	1	0.971
CCOC(=O)N(C)C(=O)CSP(=S)(OCC)OCC	1.03	1
CCOc1cc(Oc2ccc(C(F)(F)F)cc2Cl)ccc1[N+](=O)[O-]	0.884	0.976
c1nc[n]([Sn]([CH]2CCCCC2)([CH]2CCCCC2)[CH]2CCCCC2)n1	0.654 (active)	1.01
Clc1ccc(Cl)c(Cl)c1Cl	0.999	1.04
CN(C)c1nc(=O)n(C2CCCCC2)c(=O)n1C	1.02	1.01
CNC(=O)ON=C(C)C(C)SC (stereo not drawn)	0.949	0.924
CCOCn1c(-c2ccc(Cl)cc2)c(C#N)c(Br)c1C(F)(F)F	0.983	0.944
CC(C)(COCc1cccc(Oc2ccccc2)c1)c1ccc(OC(F)(F)Br)cc1	1.05	0.966
CNC(=O)CSP(=O)(OC)OC	1.02	1.01
N#Cc1cc(Br)c(O)c(Br)c1	0.953	0.959
N#CCNC(=O)c1cnccc1C(F)(F)F	1	0.995
O=C(NC(=O)c1c(F)cccc1F)Nc1ccc(Oc2ccc(C(F)(F)F)cc2Cl)cc1F	1.1	0.985
CC[C@H](C)[C@H]1O[C@]2(C=C[C@@H]1C)C[C@@H]1C[C@@H](C/C=C(\C)[C@@H](O[C@H]3C[C@H](OC)[C@@H](O[C@H]4C[C@H](OC)[C@@H](NC)[C@H](C)O4)[C@H](C)O3)[C@@H](C)/C=C/C=C3\CO[C@@H]4[C@H](O)C(C)=C[C@@H](C(=O)O1)[C@]34O)O2.O=C(O)c1ccccc1	0.0307 (active)	0.798 (active)
CC1CCCCC1NC(=O)Nc1ccccc1 (mixture of isomers)	0.985	1.02
CCOC(=O)C(SP(=S)(OC)OC)c1ccccc1 (stereo not drawn)	1.03	1
CCS(=O)c1c(C#N)nn(-c2c(Cl)cc(C(F)(F)F)cc2Cl)c1N (stereo not drawn)	1.01	1.06

Structure (SMILES)	growth AUC (Roseburia intestinalis)	growth AUC (Streptococcus salivarius)
O=C(O)c1c(Cl)ccc2cc(Cl)cnc12	0.978	1.05
Cc1occc1C(=O)Nc1ccccc1	0.996	0.995
Nc1nc(N)nc(N)n1	1.09	1.02
CCS(=O)Cc1ccccc1OC(=O)NC (stereo not drawn)	1.02	0.987
C#CCOS(=O)OC1CCCCC1Oc1ccc(C(C)(C)C)cc1 (mixture of isomers)	0.956	1.03
Cc1ccccc1[N+](=O)[O-]	0.969	1.01
O=C(O)c1ccc(=O)[nH]c1	1.01	0.981
Fc1ccc(Oc2ccnc3cc(Cl)cc(Cl)c23)cc1	1.02	0.956
COP(=S)(NC(C)C)Oc1ccc(C)cc1[N+](=O)[O-] (stereo not drawn)	1.01	1.02
N#Cc1c[nH]cc1-c1cccc2c1OC(F)(F)O2	1.07	0.962
CC(C1CC1)C(O)(Cn1cncn1)c1ccc(Cl)cc1 (mixture of isomers)	1.06	0.973
CC(Oc1cc(Cl)c(Cl)cc1Cl)C(=O)O (stereo not drawn)	0.935	0.976
CCOCN(C(=O)CCl)c1c(C)cccc1CC	1.01	1
ClC(Cl)=C(c1ccc(Cl)cc1)c1ccc(Cl)cc1	0.945	0.965
CCOC(=O)C(Cl)Cc1cc(-n2nc(C)n(C(F)F)c2=O)c(F)cc1Cl (stereo not drawn)	1.03	1.03
C#CCN1C(=O)COc2cc(F)c(N3C(=O)C4=C(CCCC4)C3=O)cc21	0.965	0.974
OC[C@@H](O)[C@H]1O[C@@H]2O[C@H](C(Cl)(Cl)Cl)O[C@@H]2[C@H]1O (mixture of isomers)	0.967	1.01
